# Screening data as filed in PubChem.
# An excerpt weighted towards active compounds, which were near 6.1% of everything screened.
# D1 antag – Antagonist of Human D 1 Dopamine Receptor: qHTS; D(1A) dopamine receptor (Homo sapiens), P21728; HEK293 TREx D1 cells, calcium flux, dopamine EC80; active compounds read low; activity change, negative = inhibition, % at 10 µM; 360,000 tested, 3.2% active; in the data active means activity change below about -30%; further: on the % scale 0 is the no-effect control and ±100 the full control effect
#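 Calcium flux readout: force-coupled, inducible Hek293 Trex D1 line, cells induced overnight at 30 C with tetracycline, dye-loaded 30–90 min at RT. Antagonism scored against EC80 dopamine challenge given 180 s after compound.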
# D1 ag – Allosteric Agonists of the Human D1 Dopamine Receptor: qHTS | D(1A) dopamine receptor (Homo sapiens), P21728 | HEK293 T-REx D1 cells, calcium flux, agonist mode | activation, % at 2 µM | 360,000 tested, 1% active; in the data active means activation above about 30%; further: 0% is about no effect
#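 Inducible HEK293 T-REx D1 cells, force-coupled to calcium signalling, were plated at 4000 cells/well with tetracycline and held overnight at 30 C. After no-wash calcium dye loading, compound-evoked calcium rise over 180 s flagged agonists.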
# D3 ag – qHTS of D3 Dopamine Receptor Agonist: qHTS. D(3) dopamine receptor (Homo sapiens), P35462. D3R DiscoveRx beta-arrestin cells, luminescence, 90 min. max activation, %. 410,000 tested, 0.58% active. AID 652048, 2013; in the data active means max activation above about 30%; further: 0% is about no effect
# Target sequence (P35462 whole entry, looked up): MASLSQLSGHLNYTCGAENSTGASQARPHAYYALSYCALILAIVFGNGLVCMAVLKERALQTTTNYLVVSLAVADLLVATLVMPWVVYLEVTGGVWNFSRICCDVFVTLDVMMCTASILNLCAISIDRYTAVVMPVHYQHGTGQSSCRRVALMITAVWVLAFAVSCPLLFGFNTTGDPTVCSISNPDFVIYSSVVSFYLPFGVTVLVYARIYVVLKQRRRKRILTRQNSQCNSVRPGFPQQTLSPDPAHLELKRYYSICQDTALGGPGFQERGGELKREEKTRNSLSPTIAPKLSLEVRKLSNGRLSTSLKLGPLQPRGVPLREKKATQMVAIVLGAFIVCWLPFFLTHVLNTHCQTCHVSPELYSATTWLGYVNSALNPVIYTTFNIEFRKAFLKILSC
#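 Agonist mode: compounds and dopamine controls were applied to plated cells for 90 min at 37 degrees C after an overnight attachment at 1500 cells/well. Luminescent read-out followed 30 - 60 minutes at room temperature with DiscoveRx detection reagent.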
# D1 potentiator – Potentiators of Human D1 Dopamine Receptor: qHTS; HEK293 TREx D1 cells, calcium flux, dopamine EC20 potentiation; potentiation, % at 10 µM; 360,000 tested, 0.036% active; AID 504651, 2011; in the data active means potentiation above about 30%; further: 0% is about no effect
# ERG-DNA inh – qHTS for Small Molecule Inhibitors of the ERG Ets/DNA interaction; fluorescence polarization, His-ERG Ets domain / labelled DNA; Potency, µM (highest dose often 76.9 µM), for inactives: top-dose FP activity, negative = inhibition, hits mostly inhibitors; 370,000 tested, 0.028% active; AID 624246, 2012; active means well fitted inhibition curve with a large enough effect in the polarisation, with a control signal flat; inconclusive means small, poorly fitted or top-dose-only effect, or effect the other way, or a change in a side signal; inactive means no such curve, though single readings can be large or run the other way; the % refers to the polarisation;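 further: polarization taken with two DNA probes labelled with fluorescein and Texas red; potency means the concentration at half of the fitted maximal effect; % of control where 0% means no effect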
#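 His-tagged ERG Ets domain (1 uM in the protein solution; 300mM KCl, 50mM Tris-HCl, 1mM EDTA, 1mM DTT, pH 7.5) received compound, then a probe mix of 5 nM fluorescein-DNA and 100nM Texas-615-DNA. Fluorescence polarization was read for both dyes.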
# DRD3 antagonist – qHTS of D3 Dopamine Receptor Antagonist: qHTS; D(3) dopamine receptor (Homo sapiens), P35462; D3R cells, DiscoveRx beta-arrestin luminescence, antagonist mode; active compounds read low; max response, negative = inhibition, %; 360,000 tested, 2.5% active; in the data active means max response below about -50%; inconclusive means no clear call, values can overlap the other calls; further: on the % scale 0 is the no-effect control and ±100 the full control effect
#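 Cells expressing the human receptor were seeded at 1500 cells/well, incubated overnight at 37 degrees C in 5% CO2, then exposed to library compounds with dopamine controls for 90 minutes at 37 degrees C before luminescent detection.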
# The depositor's hits bear a star; ? = inconclusive; · = no result shown; ! = not confirmed by another sample.
SMILES,D1 antag,D1 ag,D3 ag,D1 potentiator,ERG-DNA inh,DRD3 antagonist
COc1cc(-c2nc(SCC(=O)Nc3ccc(C)cc3)c(-c3ccc(F)cc3)[nH]2)cc(OC)c1OC,-35*,4,-15,-5,3%,·
O=C(N/N=C/c1coc2ccccc2c1=O)c1ccccc1,-44*,1,0,-7,-4%,7
COc1ccc(CNCCc2ccccc2)cc1OCC(N)=O,3,2,-18,-5,-6%,12
CCCc1cnc2c(c1SCC(=O)Nc1ccccc1OCC)c(=O)n(C)c(=O)n2C,·,0,-7,0,10%,·
COCCNc1nnc(SCC(=O)c2cc(C)n(C3CC3)c2C)s1,·,·,0,·,·,6
O=C(N/N=C/c1cccc(F)c1)c1c(O)c2c([nH]c1=O)CCCC2,-50*,1,-4,-5,2%,0
O=C(COc1ccccc1F)N1CCc2ccccc2C1,-58*,1,1,-1,12%,11
O=C(OCC(=O)N1CCOCC1)c1ccc(Cl)c(S(=O)(=O)N2CCc3ccccc32)c1,·,·,4,·,-5%,0
COc1ccc(S(=O)(=O)c2cnc3cc(OC)c(OC)cc3c2N2CCCC(C)C2)cc1 (stereo unspecified),-3,8,2,-9,8%,·
COC(=O)C1=C(C)NC(C)=C(C(=O)OCCN2CCN(C(c3ccccc3)c3ccccc3)CC2)C1c1cccc([N+](=O)[O-])c1 (stereo unspecified),·,·,-27,·,·,·
CCN(Cc1nc(-c2ccccc2)no1)C(=O)c1ccc2c(c1)OCO2,-9,6,6,-3,-1%,3
O=C(O)CCSc1nc2ccccc2s1,-18,5,4,0,11%,-72*
CCOC(=O)N1CCN(CC(O)c2ccc3cc[nH]c3c2)CC1 (stereo unspecified),1,2,3,0,-7%,5
COc1cccc(/C=C2\SC(=O)N(CCC(=O)NNC(=O)c3ccccc3Cl)C2=O)c1,5,7,57*,-7,1%,16
CCCN1CCN(C(=O)Cn2nc(C)n3c(cc4c(OC)cccc43)c2=O)CC1,·,·,45*,·,7%,-1
CCOC(=O)C1=C(C)NC(C)=C(C(=O)OCC)C1C(=O)OCC(=O)N(C)C1CCS(=O)(=O)C1 (stereo unspecified),-36*,2,2,-4,2%,0
COC(=O)c1ccc(-c2noc(CN(C)Cc3ccncc3C)n2)cc1,-41*,17,0,-4,9%,39
CCOc1ccccc1NC(=O)Cn1c(=O)n(-c2ccccc2)c(=O)c2c1c1cc(C)ccc1n2C,-2,3,-1,-2,-2%,·
Cc1ccc(S(=O)(=O)Nc2cc(C(F)(F)F)ccc2N2CCOCC2)cc1C,10,0,-3,-3,2%,-30
Cc1cccc(N/C=C(\[N+](=O)[O-])S(=O)(=O)c2ccccc2)c1,4,1,2,-4,-2%,9
COc1ccc(OC)c(CNC(=O)CCCn2ccc3cc(S(=O)(=O)N4CCCC4)ccc32)c1,-33*!,4,1,-1,-2%,2
COc1ccccc1/C=C/CN1CCN(Cc2ccc(C)o2)C(CCO)C1 (stereo unspecified),3,1,-14,-6,2%,-77*
CCOc1ccc(C(C)NC(=S)NCc2ccc(Cl)cc2)cc1 (stereo unspecified),·,35*,-3,-5,5%,-11
Cc1cccc(N2CCN(C(=O)c3nn(C)c4c3CSc3ccccc3-4)CC2C)c1 (stereo unspecified),-46*,1,2,-5,3%,·
O=C(COC(=O)CNS(=O)(=O)c1ccc(Br)cc1Cl)NCCc1ccccc1,-34*,3,2,-7,-11%,7
SMILES,D1 antag,D1 ag,D3 ag,D1 potentiator,ERG-DNA inh,DRD3 antagonist
CCN(CC)S(=O)(=O)c1cc(NC(=O)COC(=O)CCc2nc3ccccc3s2)ccc1C,5,10,9,-7,3%,-1
CC(C)(C)C(=O)Nc1sc2c(c1C#N)CCC2,17,-2,3,-7,-6%,-3
CCCCNc1c(-c2ccc(SC(C)CC)c(OC)c2)nc2ccc(Cl)cn12 (stereo unspecified),·,·,2,·,-8%,51
Cc1ccc(NC(=O)NCCN2CCN(c3ccccc3)CC2)cc1Cl,-16,13,-7,-5,-2%,-71*
O=C(CC1(O)C(=O)N(Cc2ccccc2Cl)c2ccccc21)c1ccco1 (stereo unspecified),-1,4,0,-1,-1%,-7
O=C(CC1N=C2c3ccccc3N=C(SCC(=O)Nc3ccccc3F)N2C1=O)NCc1ccc2c(c1)OCO2 (stereo unspecified),3,1,-2,-2,5%,·
COCCNC(=O)C1CCN(C(=O)c2cc3sccc3n2Cc2ccc(F)cc2)CC1,-49*,8,6,-10,-4%,31
CC(=O)c1ccc(NC(=O)Nc2cccc(Cl)c2)cc1,-28,14,-6,-8,2%,-11
CCN(CC)S(=O)(=O)c1ccc(F)c(C(=O)NCCC(C)C)c1,0,0,36*,-5,-2%,13
O=C(CN1CCN(c2ccc([N+](=O)[O-])cc2)CC1)Nc1nccs1,-32*,8,7,7,-20%,24
O=C(NCCc1c[nH]c2ccccc12)C1CCN(c2nnc(N3CCCC3=O)s2)CC1,-1,3,0,-3,1%,31
CCc1cc(C(=O)NCC(c2ccc(OC)cc2)N2CCOCC2)sc1C (stereo unspecified),-9,5,-26,-3,-3%,-29
CCOC(=O)C1CCCN(C(=O)C2CCN(Cc3nc(-c4ccc(Cl)cc4)oc3C)CC2)C1 (stereo unspecified),·,·,-16,·,-16%,-28
O=C1CCCCN1CCCC(=O)N1CCCC(Nc2ccccc2)C1 (stereo unspecified),-51*,7,9,-5,12%,0
CC(=O)c1cccc(NC(=O)c2ccc(S(=O)(=O)N3CCCC3)cc2)c1,-3,3,-6,0,-1%,-16
O=C(NCc1cccnc1)c1nc(-c2ccc(C(F)(F)F)cc2)no1,-40*,14,-4,-6,6%,-59*
O=C(Nc1ccccc1)Nc1ccc2nnsc2c1,-19,33*,-14,-2,6%,-3
